aSyn 5UTR act: Activators via SNCA 5'UTR binding, MLPCN; alpha-synuclein 5'UTR reporter, activators screen; activity score, % (tested at 7.5 µM), hits read low; actives 7.1% (n = 300,000); AID 1814, 2009; in the data active means activity score below about -60%
Active calls of the source: *. The sample as a whole holds a higher share of hits than the screen did.

SMILES | aSyn 5UTR act
CCSc1nnc(NC(=O)Nc2cccc(C)c2)s1 | -142.7*
COC(=O)c1ccccc1NC(=O)/C=C/c1ccco1 | -68.3*
CCCc1c(C(=O)N/N=C/C(C)=C/c2ccccc2)nnn1-c1nonc1N | -67.3*
CC(=O)Nc1ccc(SCC(=O)c2cc(C)n(Cc3cccs3)c2C)cc1 | 68.4
O=[N+]([O-])c1ccc(/C=N/Nc2ccccn2)cc1 | -188.2*
O=C(N/N=C/c1ccnc2ccccc12)c1ccccc1O | -61.9*
c1ccc2cc(-c3cc4ccccn4c3)ccc2c1 | -98.1*
Cc1ccc(Nc2nc(-c3ccccc3)c(CC(=O)O)s2)cc1 | -154.8*
CC(C)N1CC(O)=C(c2nc3ccccc3[nH]2)C1=N | -74.2*
CCN1CCN(c2ccc(NC(=O)c3ccc4c(c3)OCO4)cc2)CC1 | -123.4*
O=C(Nc1ccc2c(c1)OCCO2)c1cc2sccc2n1Cc1ccc(F)cc1 | -109.7*
Cc1ccc2nc(NC(=O)CN3CCOCC3)sc2c1 | -106.7*
Cc1ccc(-n2ncc3c(SCc4ccccc4)ncnc32)cc1 | -179.8*
COc1cc(/C=N/NC(=O)c2ccc(O)cc2)ccc1OCC(=O)Nc1cccc([N+](=O)[O-])c1 | -81.7*
S=C(c1ccc(-c2ccc(Br)cc2)o1)N1CCOCC1 | -178.0*
Cc1cc(F)ccc1NC(=O)Nc1ccc2c(c1)OCO2 | -71.8*
Cc1ccnc2nc(C(=O)Nc3cc(Cl)ccc3N3CCOCC3)nn12 | -77.0*
COc1ccc(-c2cc(C(=O)N3CCCCCC3)no2)cc1 | -85.5*
O=[N+]([O-])c1ccc(-c2ccc(/C=N/O)o2)cc1 | -95.3*
O=C(N/N=C\c1cccc(OC(=O)c2ccco2)c1)c1ccc2c(c1)OCO2 | -64.7*
O=C(c1cc2c(s1)-c1ccccc1OC2)N1CCCC1 | -104.6*
O=C(Nc1ccc(Cl)cc1)c1cccs1 | -146.4*
O=C(NNC(=O)c1cc2ccccc2oc1=O)c1ccccc1 | -107.9*
CCOc1cc(/C=N/Nc2cccc(C(=O)O)c2)ccc1OC(=O)c1ccccc1 | 97.5
CCOC(=O)N1CCc2c(sc(NC(=O)C3COc4ccccc4O3)c2C(N)=O)C1 (stereo not given) | -108.9*
SMILES | aSyn 5UTR act
O=C(Nc1ccccc1Cl)c1csc(-c2cccnc2)n1 | -69.9*
Nc1ccc(/C=C/C(=O)c2cccs2)cc1 | -134.9*
Cc1nnsc1S(=O)c1ccc(Cl)cc1 (stereo not given) | -99.0*
CC1CCN(C(=O)CSCC(=O)Nc2nc(-c3cccs3)cs2)CC1 | -89.3*
Cc1ccc(NC(=O)CC(=O)c2ccccc2)cc1C | -116.7*
Cc1cccc(NC(=O)CSc2nnc(-c3n[nH]c4ccccc34)o2)c1 | -180.0*
Cc1ccc(C2=NNC(C(O)C(O)C(O)CO)S2)cc1 (stereo not given) | -66.5*
COc1ccc(N2CCN(C(=O)c3ccc(Cn4c(=S)[nH]c5ccc(N6CCOCC6)cc5c4=O)cc3)CC2)cc1 | -110.8*
COc1ccc(NC(=O)OC(C)C)cc1 | -69.5*
COc1ccccc1N1CCN(/N=C\c2ccc(C)o2)CC1 | -97.9*
O=C(Nc1ccc(Br)cc1)c1ccc2c(c1)OCO2 | -173.9*
O=C(NCCc1ccccc1)c1ccc(NS(=O)(=O)c2ccc3[nH]c(=O)[nH]c3c2)cc1 | -72.3*
Nc1ccc(-c2nnn(Cc3ccccc3F)n2)cc1 | -70.7*
CCc1cc2c(N=Nc3c(O)[nH]c4ccccc34)ncnc2s1 | -62.1*
COc1cc(Cl)cc(/C=C/c2ccc3ccccc3n2)c1OC(C)=O | -126.7*
Cc1ccccc1CNC(=O)Cc1ccccc1[N+](=O)[O-] | -95.8*
COc1ccc(C(=O)NCC(=O)c2ccccc2)cc1 | -101.7*
Cc1ccc(NC(=O)Nc2ccccc2)cc1[N+](=O)[O-] | -145.2*
COc1ccc(C(=O)Nc2ccccc2C(=O)Nc2cccnc2)cc1 | -80.3*
Cc1ccc(C(=O)Nc2ccc(C(F)(F)F)n(C)c2=O)cc1 | -144.6*
Nc1n[nH]c(N)c1N=Nc1ccc2c(c1)OCO2 | -228.7*
c1ccc(-c2cc3ccccc3[nH]2)cc1 | -139.0*
O=C(Nc1ccc(Cl)cn1)Nc1ccccc1F | -152.9*
CC(C)c1ccc(NC(=O)CSc2ncccc2C(=O)Oc2cccc([N+](=O)[O-])c2)cc1 | -115.0*
Cc1ccc(/C=C/C(=O)N2CCc3ccccc32)o1 | -204.2*
SMILES | aSyn 5UTR act
Cc1cc(N2CCN(c3nc(-c4ccc([N+](=O)[O-])cc4)cs3)CC2)c2ccccc2n1 | 65.7
COc1cccc(C(=O)N=c2sc3cc(S(C)(=O)=O)ccc3n2C)c1 | -127.2*
NC(=O)COc1c(-c2ccc(Br)o2)oc2ccccc2c1=O | -62.4*
Cc1ccc(NC(=O)C2C3CCCCC32)cc1[N+](=O)[O-] (stereo not given) | -98.6*
CCCN(C(=O)c1ccco1)c1nnc(-c2ccccc2C)s1 | -89.2*
NCCNC(=O)c1c(NC(=O)c2ccccc2)sc2c1CCCC2 | -124.6*
CCc1nnc(NC(=O)C2Cc3ccccc3CN2S(=O)(=O)c2cccs2)s1 (stereo not given) | -105.4*
COc1ccc(CN2CCn3ncc(C(=O)Nc4ccccc4)c3C2=O)cc1 | -85.8*
COc1ccc(-c2cn3cc(Br)cnc3n2)cc1 | -123.2*
C=CCOc1c(OC)cc(/C=N/Nc2cccc(C(=O)O)c2)c(Br)c1Br | -176.5*
Cc1ccc(CN(C(=O)c2cc3ccccc3oc2=O)C2CCS(=O)(=O)C2)cc1 (stereo not given) | -104.1*
Fc1cccc(/C=N/Nc2nccnc2Cl)c1 | -105.7*
CCOC(=O)C(=Cc1ccc(-c2ccsc2C(=O)OC)o1)C(=O)OCC | -87.9*
Cc1ccc(NC(=O)Nc2nnc(-c3ccccc3)o2)cc1 | -74.6*
O=C(CCc1ccccc1)Nc1c(F)cccc1F | -133.3*
CN(C)c1nc(N)nc(CSc2nc3cc(Cl)ccc3o2)n1 | -126.3*
FC(F)Oc1ccc(NC(=S)NC2CCCCCCC2)cc1 | -93.1*
O=C(O)c1ccc(-c2nnc(-c3ccccc3)o2)cc1 | -78.1*
Cc1ccc(CSc2ncnc3c2cnn3-c2ccccc2)cc1 | -136.7*
Cc1cc(C)c2cc(C(=O)Nc3ccccc3)[nH]c2c1 | -81.2*
Cc1cccc(NC(=O)c2cc([N+](=O)[O-])ccc2Cl)c1O | -84.7*
CC(C)C[C@H]1CN=C(Nc2ccccc2)N1CCCC1CCCCC1 | -69.5*
CC(C)(C)n1cnc2cc(NCc3cccs3)ccc21 | -102.0*
Cc1ccc2nc(N/C(=N/S(=O)(=O)c3ccc(F)cc3F)c3ccccc3)sc2c1 | -107.9*
c1ccc2c(-c3nc(-c4ccncc4)no3)cccc2c1 | -271.7*
SMILES | aSyn 5UTR act
Brc1ccccc1/C=N/Nc1ccccn1 | -130.8*
CC(=O)C(/C=N/c1cc(-c2ccc(C)cc2)nn1-c1ccccc1)=C(\C)O | -197.7*
O=C1/C(=C\c2ccccc2)CCc2c1[nH]c1ccccc21 | -121.5*
COc1ccc(NC(C)=O)cc1S(=O)(=O)Nc1ccccc1C(=O)NCCc1ccccc1 | -127.6*
NNC(=O)c1cc2sccc2s1 | -79.5*
Cc1nc2cc(Nc3nnc(-c4ccccc4)c4ccccc34)ccc2n1C | -109.6*
CN1/C(=C/C(=O)c2ccc(Cl)cc2)Sc2cc3c(cc21)OCO3 | -160.1*
O=C(Nc1ccc2ccccc2n1)c1ccc(Cl)cc1 | -145.0*
O=c1[nH]c(COc2ccc(Br)cc2Cl)nc2ccccc12 | -166.5*
N#C/C(=C\c1cccc([N+](=O)[O-])c1)c1ccccn1 | -67.1*
O=C(Nc1cccc(F)c1)c1ccc2c(c1)OCO2 | -149.0*
CCCCOc1ccc(-c2ncc(C(=O)O)c(C)n2)cc1 | -123.0*
COc1ccc(CCOC(=O)c2ccc(N)c([N+](=O)[O-])c2)cc1 | -73.3*
COc1cccc2cc(C(=O)NCc3ccccn3)c(=O)oc12 | -164.0*

Compound activity from PubChem.
